Measurements published in PubChem BioAssay (NCATS).
Results filed as inconclusive are left out. Where a call stands in place of a potency, no number is given. Calls of active or inactive are those of the source. Calls follow the shape of the dose curve; as a rule, active = well fitted cell-killing curve with a large enough effect; inconclusive = small, poorly fitted or top-dose-only effect, or effect the other way; inactive = flat fitted curve, though single readings scatter.

experiment: Cell Viability - HUV-EC-C (AID 542); conditions: HUV-EC-C endothelial cell viability, qHTS; series mostly up to 92.2 µM; also: nearly all actives have a fitted effect of over 35% in size
Excerpt: NIH Chemical Genomics Center [NCGC]
NIH Molecular Libraries Screening Centers Network [MLSCN]
National Institutes of Environmental Health Sciences [NIEHS]
National Toxicology Program [NTP]
We have developed a 1536-well cell-based assay for quantitative high throughput screening (qHTS) against a number of cell lines to determine in vitro cytotoxicity of small molecules. This particular assay uses the HUV-EC-C cell line which is derived from normal human vascular endothelial cells.
NCGC Assay Protocol Summary:
The CellTiter-Glo luminescent cell viability assay (Promega) is a homogeneous method to measure the number of viable cells in culture. The end point readout of this assay is based on quantitation of intracellular ATP, an indicator of metabolic activity, using the luciferase reaction. Luciferase catalyzes the oxidation of beetle Luciferin to oxyluciferin and light in the presence of ATP. The luminescent signal is proportional to amount of ATP present.
Using the CellTiter-Glo luminescent cell viability assay, the amount of cellular ATP was measured in the HUV-EC-C cell line with complete culture medium following compound treatment for 40 hours. The assay was performed in opaque white Kalypsys 1536-well plates. In the screen, tamoxifen and doxorubicin were used as positive controls. Library compounds were measured for their ability to cause acute toxicity in the cell line, as reflected by a decrease in intracellular ATP levels, in a concentration-dependent manner. […] AC50 values were determined from concentration-response data modeled with the standard Hill equation.
qHTS protocol for CellTiter Glo HUV-EC-C cellular assay
[Step] [Parameter] [Value] [Description]
1. Reagent; 5 uL; 1000 HUV-EC-C cells/well
2. Time; 5 hr; 37 °C incubation
4. Controls; 23 nL; Tamoxifen 0.34 uM to 100 uM & Doxorubicin 0.02 nM to 100 uM
5. Time; 40 hr; 37 °C incubation
6. Reagent; 5 uL; CellTiter Glo reagent
7. Time; 20 min; Room Temperature
8. Detection; Luminescence; Viewlux plate reader
Keywords: cell viability, cytotoxicity, HUV-EC-C cell line, luminescence, NTPHTS, NTPHTS_NCGC, NIEHS, EPA, DSSTox, MLSMR, MLSCN, NIH Roadmap, qHTS, NCGC

Compound	Potency
CN(C)CCCCl	inactive
CSc1ccc(C=O)cc1	inactive
CC(=O)CCc1ccccc1	inactive
CC(=O)c1ccccn1	inactive
Cc1cc(C2(c3cc(C)c(O)cc3C)OS(=O)(=O)c3ccccc32)c(C)cc1O	inactive
CC(C)(O)C(=O)O	inactive
Nc1ccc([N+](=O)[O-])c(N)c1	inactive
Nc1cc(S(=O)(=O)O)ccc1O	inactive
Nc1ccccc1S(=O)(=O)O	inactive
CC(C)Nc1ccccc1	inactive
Cc1cccc(C)c1[N+](=O)[O-]	inactive
FB(F)F	inactive
O=[N+]([O-])c1ccc(CCO)cc1	inactive
C[C@@H]1CC2(OC3C[C@@]4(C)C5=CC[C@H]6C(C)(C)C(O[C@@H]7OC[C@@H](O)[C@H](O)[C@H]7O)CC[C@@]67C[C@@]57CC[C@]4(C)C31)OC(O)C1(C)OC21 (stereo not given in full)	inactive
CCC(C)O (stereo not given)	inactive
CCCCCCO	inactive
C=C(C)C(=O)OCCCCCC	inactive
COC(=O)CC#N	inactive
O=C(O)c1ccc(Cl)c(Cl)c1	inactive
O=C(O)CN(CC(=O)O)CC(=O)O	inactive

Compound	Potency
O=C(O)CCSSCCC(=O)O	inactive
CCCC(Cl)CCCC(Cl)CCC(Cl)CCC(Cl)CCC(Cl)CCCC(Cl)CCC (stereo not given)	inactive
O=C(O)c1ccccc1Cl	inactive
C[C@@H]1CC2(OC[C@]3(C)O[C@H]23)O[C@H]2C[C@@]3(C)[C@@H]4CC[C@H]5C(C)(C)C(O[C@@H]6OC[C@@H](O)[C@H](O)[C@H]6O)CC[C@@]56C[C@@]46CC[C@]3(C)[C@@H]12 (stereo not given in full)	inactive
CNC(=O)N(c1ccccc1)c1ccccc1	inactive
CCCCCCC(=O)O	inactive
N#CCc1ccccc1[N+](=O)[O-]	inactive
O=C1CCCCC1	inactive
Clc1ccc(Cl)c(Cl)c1Cl	inactive
Cc1ccc2nc(-c3ccc(N)cc3)sc2c1S(=O)(=O)O	inactive
C=C(C)C(=O)OCCCCCCCCCC	inactive
CCCCC(CC)COCC1CO1 (stereo not given)	inactive
CNC(=O)c1ccccc1	inactive
CCC1CO1 (stereo not given)	inactive
Cc1cc([N+](=O)[O-])ccc1N	inactive
CCOCCOCC	inactive
O=Nc1ccc(NO)cc1	inactive
Cc1cccc2ccccc12	inactive
CCCC=O	inactive
Cc1ccc2oc(=O)ccc2c1	inactive
